In PubChem BioAssay AID485273 (Sanford-Burnham Center for Chemical Genomics, 2010):
In all, about 330,000 compounds went through this assay and about 1,500 (0.45%) were called active. For the sample, actives were picked, then their nearest neighbours and some compounds at random. Unmarked numbers belong to inactive results. No stated cut-off is given here; in the data, active means inhibition above about 45% (passing the limit was not always enough); inconclusive means no clear call, values can overlap the other calls.

Each compound was assayed against Ubiquitin-conjugating enzyme E2 N (Homo sapiens) (UniProt P61088) (assay: blockers of UBC13 ubiquitin chain synthesis – biochemical, TR-FRET, uHTS, primary screen (AID 485273)). Conditions: UBC13 polyubiquitin chain formation, at 20 µM, active compounds read high.
Sequence of Ubiquitin-conjugating enzyme E2 N (Homo sapiens) (P61088 whole entry, looked up): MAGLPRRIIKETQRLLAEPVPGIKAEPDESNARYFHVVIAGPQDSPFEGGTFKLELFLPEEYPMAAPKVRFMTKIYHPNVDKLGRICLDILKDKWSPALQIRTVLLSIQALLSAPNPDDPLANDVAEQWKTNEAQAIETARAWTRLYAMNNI

Row | SMILES | inhibition
1 | O=S(=O)(c1ccccc1)N1CN(Cc2ccc(F)cc2)c2nc3ccccc3nc21 | -1.4%
2 | CC1(C)CC(=O)c2sc(N)nc2C1 | -5.4%
3 | CN(c1ccccn1)c1ncnc2[nH]ncc12 | 5.9%
4 | CCN(CC)C(=O)CC(c1ccc2c(c1)OCO2)c1c(OC)cc(OC)c2c(-c3ccccc3)cc(=O)oc12 (stereo not drawn) | 8.8%
5 | Cc1ccccc1C(=O)OC1OC(=O)C(Cl)=C1Nc1ccccc1 (stereo not drawn) | 78% (active)
6 | Cn1c(C(=O)NCCc2ccsc2)cc2c(=O)n(C)c3ccccc3c21 | 20.8%
7 | CCOC(=O)c1[nH]cnc1C(=O)Nc1ccccc1C | -4.7%
8 | COc1ccc(C2=NN(c3nc4ccccc4s3)C(=O)C2)cc1 | -13.1%
9 | CN(C)CC(O)COc1ccc(C(C)(C)c2ccc(OCC(O)CN(C)C)cc2)cc1 (stereo not drawn) | 59.2% (active)
10 | C#CCOCCOCCOCCNc1nc(N2CCN(C(=O)[C@H](CCC(=O)O)n3cc(CN)nn3)CC2)nc(N2CCN(C(=O)[C@H](CCC(=O)O)n3cc(CN)nn3)CC2)n1 | 2.2%
11 | CCOc1ccc(Nc2nc(Cc3nnc(SCC(=O)c4ccc(C)cc4)o3)cs2)cc1 | 1.3%
12 | Cc1c(C(=O)Nc2ccccc2)sc2nc3n(c(=O)c12)CCCCC3 | -3%
13 | Cc1ccccc1OCC(O)CN1CCN(c2ccccn2)CC1 (stereo not drawn) | 0.6%
14 | CC[C@@H](C)[C@H](NC(=O)CCc1c(C)c2cc3c4c(oc3c(C)c2oc1=O)CCCC4)C(=O)O | 2.9%
15 | OC(CNCCc1ccc(Cl)cc1Cl)COc1ccccc1 (stereo not drawn) | 23%
16 | COCCn1c(SCC(=O)Nc2ccccc2F)nc2c(c1=O)SCC2 | -6.9%
17 | CC(=O)Nc1cccc(NC(=O)c2ccc3c(c2)CCN3S(C)(=O)=O)c1 | -2.7%
18 | CC(c1ccco1)N(C(=O)COc1ccccc1[N+](=O)[O-])c1ccccn1 (stereo not drawn) | -13.5%
19 | CCOc1ccc2nc(N(CCCN(C)C)C(=O)c3ccc(C(=O)c4ccccc4)cc3)sc2c1 | 87.8% (active)
20 | C#CCOCCOCCOCCNc1nc(N2CCN(C(=O)[C@H](CCCCN)n3cc(CCC(=O)O)nn3)CC2)nc(N2CCN(C(=O)[C@H](CCCCN)n3cc(CC(C)O)nn3)CC2)n1 (stereo partly drawn) | 2%
21 | CC1CN(C(=O)CCC(=O)NCc2cccnc2)c2ccccc2O1 (stereo not drawn) | 2.3%
22 | Cc1ccc(Nc2nc(N)nc(CN3CCN(Cc4ccccc4)CC3)n2)cc1Cl | 8.9%
23 | O=C(CNC(=O)Cc1ccccc1)NCC(=O)OCC(=O)c1ccccc1Cl | 12%
24 | Cc1c(C(=O)N2CCCC2)c(S(=O)(=O)NCC(C)c2ccccc2)c(C)n1C (stereo not drawn) | -2.8%
25 | CCC1(CC)Cc2ccccc2-c2nc(CCl)[nH]c(=O)c21 | 9%

Row | SMILES | inhibition
26 | CCCCCn1c(=O)c(C(=O)OCC)c(Cl)c2ccccc21 | 5.7%
27 | COc1cccc(CN(C)CC(O)COC(c2ccccc2)c2ccccc2C)c1 (stereo not drawn) | 19.2%
28 | C=CCNC(=O)/C(=C\c1cccc([N+](=O)[O-])c1)NC(=O)c1ccccc1 | 5.9%
29 | O=[N+]([O-])c1cccc(S(=O)(=O)NCc2ccccn2)c1 | -12.9%
30 | CNC(=O)c1sc(Nc2ccc(OCc3ccccc3)cc2)nc1C | 6.9%
31 | COc1cccc(-c2ccc(SCC(=O)N3CCN(c4ccccc4)CC3)nn2)c1 | -10.5%
32 | Cc1cccc(-n2cnc(C(=O)Nc3cccnc3)c2)n1 | -3.6%
33 | OCCCNc1nccc(-c2cc(Nc3cccc(Cl)c3)ncn2)n1 | 35.7%
34 | c1ccc(C2CNCc3c2ccc2ccccc32)cc1 (stereo not drawn) | 21.7%
35 | COc1c(O)cc2oc(-c3ccc(O)c(O)c3)cc(=O)c2c1O | -3.7%
36 | Cc1ccccc1C(CC(=O)c1cccs1)C(C#N)C#N (stereo not drawn) | 4.5%
37 | CC(NCc1nc2ccccc2n1C)C12CC3CC(CC(C3)C1)C2 (stereo not drawn) | 22.8%
38 | C=CCN(CC=C)CCOc1ccccc1[N+](=O)[O-] | 3.5%
39 | COc1ccccc1C(=O)NC(CCSC)C(=O)NNC(=O)c1csc(N2CCOCC2)n1 (stereo not drawn) | 4.2%
40 | CCCOc1ccc(Cl)cc1Nc1nc(NCCO)nc(N2CCCC2)n1 | 60.4% (active)
41 | O=C(COC(=O)c1ccccn1)NNC(=O)c1ccc(Br)cc1 | 3.1%
42 | CSCCC(NC(=O)c1ccc(Cl)cc1Cl)C(=O)NNC(=O)c1csc(N2CCOCC2)n1 (stereo not drawn) | 58.4% (active)
43 | COC(=O)Nc1ccc(S(=O)(=O)N(C)CC(F)(F)C(F)F)cc1 | 4.1%
44 | Cc1cc(C)c(S(=O)(=O)c2ccccc2)c(OC(=O)c2c(F)cccc2Cl)n1 | 2.7%
45 | COc1ccc(N2CCN(C(=O)CNC(=O)c3ccc(C(C)(C)C)cc3)CC2)cc1 | 12.3%
46 | CCCN(C(=O)CSc1nnc(N)s1)c1c(N)n(Cc2ccccc2)c(=O)[nH]c1=O | 0.1%
47 | CCn1c(SCC(=O)NCC2CCCO2)nc2ccccc21 (stereo not drawn) | 5.4%
48 | O=C(CCN1C(=O)C2CCCCC2C1=O)Nc1ccc(OC(F)F)cc1 (stereo not drawn) | 1.3%
49 | C#CCOCCOCCOCCNc1nc(N2CCN(C(=O)[C@H](CCCCN)n3cc([C@@H](N)C(C)CC)nn3)CC2)nc(N2CCN(C(=O)[C@H](Cc3ccc(O)cc3)n3cc([C@@H](N)C(C)CC)nn3)CC2)n1 (stereo partly drawn) | 95.9% (active)
50 | CCOC(=O)[C@H]1[C@H]2COc3cc(OC)ccc3[C@@H]2N2C(=O)N(c3ccc(Br)cc3)C(=O)[C@@]12C | -15%

Row | SMILES | inhibition
51 | CC(=O)NCCNC(=O)c1cc(-c2cccc3ccccc23)nc2ccccc12 | 8.4%
52 | CCOC(=O)c1ccc(COC(=O)CCc2nc(-c3ccccc3)c(-c3ccccc3)o2)cc1 | -0.9%
53 | CCN(CC(=O)Nc1ccc(OC)cc1)C(=O)c1ccc(Cl)c(S(=O)(=O)N2CCCC2)c1 | 8.9%
54 | COc1cccc(N(C(=O)c2snc(C(N)=O)c2N)C(C(=O)NCC2CCCO2)c2c[nH]c3ccccc23)c1 (stereo not drawn) | 59.9% (active)
55 | CC(C)CC1(C(=O)NCc2ccccn2)C=CCN1C(=O)c1ccccc1 (stereo not drawn) | 13%
56 | Cc1ccc(NC2=C(Cl)C(=O)OC2OC(=O)c2ccccc2C)cc1 (stereo not drawn) | 53.9% (active)
57 | O=C(CN1CCSCC1)N/N=C/c1ccc(Cl)cc1 | -14.1%
58 | COc1ccc(C(CNC(=O)c2ccc(NS(=O)(=O)c3ccc(F)c(C)c3)cc2)N(C)C)cc1 (stereo not drawn) | 40.3%
59 | C#CCOCCOCCOCCNc1nc(N2CCN(C(=O)CCCCCCCCCCNC(=O)[C@H]([C@@H](C)CC)n3cc(CCCCN=C(N)N)nn3)CC2)nc(N2CCN(C(=O)CCCCCCCCCCNC(=O)[C@H](CO)n3cc(CCCSC)nn3)CC2)n1 | 121% (active)
60 | CC1(C)Cc2ccccc2-c2[nH]c(=S)[nH]c(=O)c21 | 62.2% (active)
61 | CCOc1cc(C(C(=O)NCC2CCCO2)N(C(=O)Cn2nnc3ccccc32)c2cccc(OC)c2)ccc1O (stereo not drawn) | 4%
62 | Cn1c(CCC(=O)OCC(=O)NCc2ccccc2Cl)nc(=O)c2ccccc21 | 2.8%
63 | COc1cc2c(cc1OC)CN(C(C)C(=O)Nc1cccc(S(=O)(=O)N3CCOCC3)c1)CC2 (stereo not drawn) | -1.1%
64 | CC(OC(=O)CNC(=O)c1ccco1)C(=O)Nc1ccc(Cl)cn1 (stereo not drawn) | -3.2%
65 | CC(=O)NC(=S)NNC(=O)c1ccc(Br)cc1 | 79.4% (active)
66 | CC1(C)Cc2ccccc2-c2nc(CN3CCOCC3)[nH]c(=O)c21 | -5.3%
67 | O=C1CCNCCN1[C@H](CO)Cc1ccccc1 | -4.8%
68 | Cc1nonc1C1CCCN1Cc1nc(-c2ccc(F)cc2F)oc1C (stereo not drawn) | 0.7%
69 | CCCCCCCC1(C)NC(=O)N(CC(=O)Nc2cc(C)on2)C1=O (stereo not drawn) | 3.7%
70 | CC1CCCN(C(C(=O)Nc2ccc(C(C)C)cc2)c2ccc3c(c2)OCO3)C1 (stereo not drawn) | 9%
71 | Nc1nc(SCC(=O)NN(c2ccccc2)c2ccccc2)n[nH]1 | -4.6%
72 | CCCCCN(C(=O)CCC(=O)OCC(=O)NCc1ccc(OC)cc1)c1c(N)n(CCCC)c(=O)[nH]c1=O | 2.5%
73 | CCN(CC)CCNC(=O)CCCCCn1c(=O)[nH]c2cc(C(=O)OC)ccc2c1=O | 9.7%
74 | C#CCOCCOCCOCCNc1nc(N2CCN(C(=O)[C@H](CCC(=O)O)n3cc(C(N)CO)nn3)CC2)nc(N2CCN(C(=O)[C@H](CCCCN)n3cc(C(N)CC(C)C)nn3)CC2)n1 (stereo partly drawn) | -3.6%
75 | COc1ccc(C(CNC(=O)c2ccc(S(=O)(=O)Nc3ccccc3F)cc2)N(C)C)cc1 (stereo not drawn) | 94.8% (active)

Row | SMILES | inhibition
76 | CC(C)NC(=O)C(c1ccc(F)cc1)N(C(=O)CCC(=O)Nc1ccccn1)c1ccccc1F (stereo not drawn) | 2.6%
77 | O=C(CN1CCN(c2ccc(O)cc2)CC1)NC1CCCc2ccccc21 (stereo not drawn) | 7.1%
78 | CCCCn1c(N)c(N(CC)C(=O)c2ccccc2C(F)(F)F)c(=O)[nH]c1=O | -4.3%
79 | CCCCCCCCCCOC(=O)Cn1c(COc2cccc(OC)c2)[n+](C)c2ccccc21 | 58.1% (active)
80 | CC(=O)c1cccc(NC(=O)C2CCCN2S(=O)(=O)c2cccc3nsnc23)c1 (stereo not drawn) | -4.7%
81 | CCOCCCNC(=O)c1cn(CC(C)C)c(=O)c2c1c1ccccc1n2C | 51.1% (active)
82 | Cc1ncc(CO)c(/C=N/NC(=O)c2cccc(S(=O)(=O)N3CCCC3)c2)c1O | 52.7% (active)
83 | COC(=O)[C@@H](Cc1ccccc1)NC(=O)NCCc1ccccc1 | 6.5%
84 | CCNC(=O)CCc1nc(-c2ccc(C)cc2)no1 | 0.3%
85 | COc1ccccc1C(=O)Nc1ccc(Nc2ccccc2)cc1 | 7.8%
86 | CN(C)CCCN(C(=O)c1ccc(S(=O)(=O)N2CCCc3ccccc32)cc1)c1nc2ccc(F)cc2s1 | 37.2%
87 | OC(CNCC1CCCO1)Cn1c2ccc(Br)cc2c2cc(Br)ccc21 (stereo not drawn) | 57.5% (active)
88 | COc1ccc(-n2nnnc2CNC(=O)c2ccc3ccccc3c2)cc1 | -2.4%
89 | Cc1cc(C)n(CC(O)CN(c2ccccc2)S(=O)(=O)c2ccc3ccccc3c2)n1 (stereo not drawn) | -8.5%
90 | CCC1CCC/C1=N\NC(=O)c1ccc(Cl)cc1 (stereo not drawn) | 6.6%
91 | COc1ccccc1-c1sc2ccccc2c1-c1ccc(C(C)=O)cc1 | 47.4% (active)
92 | Cn1cc(S(=O)(=O)Nc2ccc(Cl)cc2Cl)c(=O)n(C)c1=O | -9.5%
93 | COc1ccc(C(=O)C2CCCN(S(=O)(=O)c3cccc(C)c3)C2)c(C)c1 (stereo not drawn) | -4.5%
94 | COc1ccc(C(F)(F)F)cc1N/C=C\c1nnnn1-c1ccc(C)cc1 | 4.1%
95 | Cc1ccc2c(C)c(C(=O)N3CCC(N4CCC(C(=O)NC5CC5)CC4)CC3)oc2c1 | -16.4%
96 | O=C(NCCCN1CCOCC1)c1ccc2c(c1)N(Cc1cccc(F)c1)C(=O)c1ccccc1S2 | 13.3%
97 | C#CCOCCOCCOCCNc1nc(N2CCN(C(=O)CCCCCCCCCCNC(=O)Cn3cc(CCCCCN)nn3)CC2)nc(N2CCN(C(=O)CCCCCCCCCCNC(=O)[C@H](CO)n3cc(CCCSC)nn3)CC2)n1 | 128% (active)
98 | CCOc1ccc(/C=N/NC(N)=S)cc1 | -0.6%
